Assay outcomes from PubChem BioAssay.
KCNQ2 pot: potentiators of rat KCNQ2 potassium channel; Potassium voltage-gated channel subfamily KQT member 2 (Rattus norvegicus), O88943; CHO-K1 KCNQ2, FluxOR thallium flux fluorescence; stronger effect = higher value; B-score at 10 µM; 310,000 compounds, 0.54% hits; AID 2239, 2010;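 active = fluorescence ratio B-score at least 3 SD of library B-scores, with initial fluorescence B-score within 3 of them, cut at about 5.3 in these data; same plate scores as AID 2156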;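 also: B-score of peak minus minimum over baseline fluorescence ratio after K+ and Tl+ stimulus; positive B-score means potentiation of KCNQ2 with more thallium influx and brighter signal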
KCNQ2 block: rat KCNQ2 potassium channel inhibitors, primary screen, cell-based, CHO-K1, FluxOR thallium flux, B-score; Potassium voltage-gated channel subfamily KQT member 2 (Rattus norvegicus), O88943; 20 min; stronger effect = lower value; B-score at 10 µM; 310,000 compounds, 1.1% hits; AID 2156, 2009;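 active = fluorescence ratio B-score at most minus 3 library SDs, with starting brightness B-score within 2 library SDs, cut at about -5.5 in these data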
KCNQ2 inh conf: rat KCNQ2 potassium channel inhibitors, confirmation, cell-based, thallium flux; KCNQ2-expressing cells, inhibition; stronger effect = lower value; 1,000 compounds, 57% hits; activity change, negative = inhibition, % at 10 µM; shares compounds with KCNQ2 block; AID 493025, 2011;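 also: 0% = vehicle wells and values are ratio percent relative to vehicle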
KCNQ1 spec: human KCNQ1 channel inhibition, counter-screen for KCNQ2 inhibitor project, cell-based, FluxOR thallium flux. shares compounds with KCNQ2 block. KCNQ1-expressing cells, FluxOR thallium flux fluorescence; stronger effect = lower value. activity change, negative = inhibition, % at 10 µM. 1,000 compounds, 15% hits. AID 493026, 2011;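 active = activity change at least 3 SD of negative controls below their mean in both duplicate wells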;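 also: CHO cells stably transfected with KCNQ1 and depolarized by potassium stimulus; peak minus minimum fluorescence over baseline after thallium addition; 0% = vehicle negative control and -100% = blank without thallium stimulus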
Target sequence (P51787 whole entry, looked up): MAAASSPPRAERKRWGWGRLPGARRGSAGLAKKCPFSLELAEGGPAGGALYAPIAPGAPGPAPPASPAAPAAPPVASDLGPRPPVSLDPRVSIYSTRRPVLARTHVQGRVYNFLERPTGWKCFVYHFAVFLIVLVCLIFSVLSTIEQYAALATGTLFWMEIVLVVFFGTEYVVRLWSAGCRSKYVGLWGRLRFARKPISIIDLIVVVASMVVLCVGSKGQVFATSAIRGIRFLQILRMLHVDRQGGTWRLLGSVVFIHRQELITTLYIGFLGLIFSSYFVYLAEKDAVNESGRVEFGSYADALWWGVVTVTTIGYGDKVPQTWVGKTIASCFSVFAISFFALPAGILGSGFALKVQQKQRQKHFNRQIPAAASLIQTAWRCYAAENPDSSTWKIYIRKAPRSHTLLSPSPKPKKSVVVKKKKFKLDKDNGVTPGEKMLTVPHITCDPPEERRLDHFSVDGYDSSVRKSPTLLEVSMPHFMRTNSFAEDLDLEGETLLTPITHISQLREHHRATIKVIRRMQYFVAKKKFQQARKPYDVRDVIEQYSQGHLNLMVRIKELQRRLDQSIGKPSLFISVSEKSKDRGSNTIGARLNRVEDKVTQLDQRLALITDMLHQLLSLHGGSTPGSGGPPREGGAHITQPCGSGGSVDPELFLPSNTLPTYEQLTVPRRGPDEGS
CHO parental ctr: thallium flux change in parental CHO cells, counter-screen for KCNQ2 inhibitor project | activity change, % at 10 µM | 1,000 compounds, 14% hits | shares compounds with KCNQ2 block | stronger effect = lower value;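 also: 0% = vehicle negative controls with stimulus buffer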
KCNQ2 inh confirm: rat KCNQ2 channel inhibitors, confirmation, cell-based, automated patch clamp, single concentration | 550 compounds, 49% hits | AID 588531, 2011 | KCNQ2-expressing cells, automated patch clamp current | calls only at 10 µM | shares compounds with KCNQ2 block
An asterisk follows results filed as active; i = inactive; · = no result given; + = active, no number. Compounds with a hit are over-represented: about 1.6% of the library has one in this group of screens. Unless noted, no rule for the calls is given here.

SMILES	KCNQ2 pot	KCNQ2 block	KCNQ2 inh conf	KCNQ1 spec	CHO parental ctr	others
COc1ccc(CN(C(=O)c2ccco2)c2ccc(C)c(C)c2)cc1	-6.7	-6.7*	i	i	i
Cn1c(-c2ccc3c(c2)OCO3)cnc1NCc1ccccc1Cl	0.69	i	·	·	·
O=C1NC(=Nc2ccccc2Cl)S/C1=C\c1ccc(C(=O)O)cc1	·	i	·	·	·
CC12CCC(=O)N1C(C(=O)O)Cc1c2[nH]c2ccccc12 (configuration not stated)	·	i	·	·	·
CSc1cccc(CN2CCCC(CO)(Cc3cccc(Cl)c3)C2)c1 (configuration not stated)	-7	-7*	i	i	i
CCc1ccc(OCC(=O)Nc2ccncc2)c(Br)c1	3.2	i	·	·	·
CC(C)Cc1ccc(CN2CCCC(NC(=O)c3cccc(-n4cnnc4)c3)C2)cc1 (configuration not stated)	0.27	i	·	·	·
O=C1c2ccccc2C(=O)N1CC1c2ccccc2CCN1C(=O)CN1CCOCC1 (configuration not stated)	·	i	·	·	·
CC(=O)Nc1c2c(nn1-c1ccccc1)CSC2	0.7	i	·	·	·
COCCn1c(SC(C(=O)Nc2cc(C)ccc2OC)c2ccccc2)nnc1-c1ccc(Cl)cc1 (configuration not stated)	-9.5	-9.5*	i	i	i
COc1ccc(NC(=O)CN(C)C(=O)c2cc(-c3ccccc3)nc3ccccc23)cc1	·	i	·	·	·
COc1cccc(/C=C(/C(=O)OCC(=O)NCC2CCCO2)c2ccccc2)c1 (configuration not stated)	·	i	·	·	·
Cc1ccc(C)c(N2CCN(C(=O)c3ccc4nsnc4c3)CC2)c1	·	i	·	·	·
O=C(/C=C/c1ccccc1Cl)NC(=S)Nc1ccccc1C(=O)NC1CCCCC1	0.02	i	·	·	·
Cc1ccccc1OCC(=O)Nc1ccccc1N1CCCCC1	-10	-10*	-26%*	i	i	KCNQ2 inh confirm=+
Cc1ccc(C(O)(c2ccccc2)c2ccccc2C(C)N(C)C)c(C)c1 (configuration not stated)	-8.9	-8.9*	-31%*	i	i	KCNQ2 inh confirm=+
O=C1[C@H]2[C@@H](c3ccc(Cl)cc3)N3C(=O)N(c4cccc(Cl)c4)C(=O)[C@@]3(Cc3ccccc3)[C@H]2C(=O)N1C1CCCCC1	·	i	·	·	·
C/C(=C/C=N/Nc1nc(N2CCCCC2)nc(N2CCCCC2)n1)c1ccccc1	-7.2	-7.2*	-29%*	i	i	KCNQ2 inh confirm=i
COc1cccc(/C=N/NC(=O)CNC(=O)COc2ccccc2)c1O	1.2	i	·	·	·
COC(=O)c1ccc(OC)c(CSc2nnc(COc3cccc(C)c3)o2)c1	-6.1	-6.1*	·	·	·
COc1ccc([N+](=O)[O-])cc1N(CC(=O)NCC1CCCO1)S(C)(=O)=O (configuration not stated)	0.41	i	·	·	·
C=CCc1ccc(OCCn2nnc3ccccc32)c(OC)c1	1.9	i	·	·	·
CCS(=O)(=O)Nc1cccc(C2=NN(S(=O)(=O)CC)C(c3cccs3)C2)c1 (configuration not stated)	1.4	i	·	·	·
COc1ccc(CN2C(=O)c3ccccc3C2=O)cc1C(=O)O	·	i	·	·	·
Cc1nc2ccc(NC(=O)CSc3nnc(C)s3)cc2[nH]1	1.7	i	·	·	·
SMILES	KCNQ2 pot	KCNQ2 block	KCNQ2 inh conf	KCNQ1 spec	CHO parental ctr	others
N#Cc1nc(COc2ccc(Cl)cc2)oc1N1CCN(Cc2ccccc2)CC1	-6.9	-6.9*	-24%*	i	i	KCNQ2 inh confirm=i
COc1ccccc1C(C)NCC(=O)Nc1c(F)cccc1F (configuration not stated)	0.99	i	·	·	·
CC(=O)c1cccc(NC(=O)c2ccc(N(Cc3ccccc3)S(C)(=O)=O)cc2)c1	1.6	i	·	·	·
CCN(CC)c1nc2ccccc2n(Cc2cccc(OC)c2)c1=O	·	i	·	·	·
CCOc1cc(CNCCN2CCOCC2)ccc1OCc1ccccc1Cl	·	i	·	·	·
CN(CCCC(=O)N1CCCC(C(N)=O)C1)S(=O)(=O)c1ccc(F)cc1 (configuration not stated)	0.12	i	·	·	·
Cc1cc(C)cc(OCC(=O)Nc2nc(-c3cccnc3)cs2)c1	·	i	·	·	·
CCCSc1ccc(C(=O)Nc2ccc(Cl)cc2)cn1	0.31	i	·	·	·
Cc1ccc(OCC(=O)NCc2n[nH]c(=O)c3ccccc23)cc1	0.5	i	·	·	·
O=C(Cc1ccc(Cl)cc1)Nc1cc(Cl)ccn1	1.9	i	·	·	·
CCc1nc2ccc(F)cc2c(C(=O)NC2CCCCC2C)c1C (configuration not stated)	-7.1	-7.1*	-26%*	i	i	KCNQ2 inh confirm=+
CCSc1nnc(-c2cccc(S(=O)(=O)N(CC)CC)c2)n1Cc1ccccc1	-10	-10*	i	i	i
Clc1cccc(Cl)c1/C=C/c1nc2ccccc2[nH]1	-8.7	-8.7*	-36%*	-42%*	-30%*	KCNQ2 inh confirm=i
O=c1[nH]cnc2c1sc1nc(-c3ccccc3)c3c(c12)CCCC3	1.5	i	·	·	·
Cc1ccccc1CNC(=O)C(=O)Nc1nccs1	·	i	·	·	·
CCC1CN(C(=O)N2CCC(C(=O)NCc3cc(OC)c(OC)c(OC)c3)CC2)c2ccccc2O1 (configuration not stated)	·	i	·	·	·
COC(=O)c1cn(NC(=O)c2cccc(N(C)C)c2)c(=O)c2ccccc12	-7.8	-7.8*	-45%*	-36%*	-30%*	KCNQ2 inh confirm=+
COCCNC(=O)C(=O)N/N=C(\C)CC(=O)Nc1cccnc1	·	i	·	·	·
O=C(NC(=S)Nn1cnc2c(cnn2-c2ccccc2)c1=O)c1ccccc1	·	i	·	·	·
S=C(CN1CCCC1=S)NCCc1ccccc1	2.7	i	·	·	·
Cc1ccc(N2CC(C(=O)Nc3nnc(SCC(N)=O)s3)CC2=O)cc1 (configuration not stated)	·	i	·	·	·
O=C(NC1CCN(Cc2ccccc2)CC1)c1ccccc1OCc1ccccc1	·	i	·	·	·
Cc1ccc(S(=O)c2snnc2C)cc1 (configuration not stated)	·	i	·	·	·
COc1cccc(C2C(C(=O)Nc3ccc(C)cc3C)=C(C)Nc3ncnn32)c1OC (configuration not stated)	-12	-12*	i	i	i
c1cc2c(cc1C1CCCCC1)c1c3n2CCCNC3CCC1 (configuration not stated)	-12	-12*	-34%*	i	i	KCNQ2 inh confirm=i
CCc1cc(/C(Cc2csc(C)n2)=N/O)c(O)cc1O	-7.7	-7.7*	-38%*	-34%*	-28%*	KCNQ2 inh confirm=+
Cc1ccc2nc(-c3ccccn3)cc(C(=O)N3CCN(c4ncccn4)CC3)c2c1	0.46	i	·	·	·
Cc1ccc(OCc2nnc(SCC(=O)Nc3cccc4ccccc34)n2-c2ccccc2)cc1	-8.5	-8.5*	i	i	i
CC(C)[C@H](NC(=O)OCc1ccccc1)C(=O)OCC(=O)Nc1ccc(N2CCOCC2)cc1	0.59	i	·	·	·
